# Measurements published in PubChem BioAssay (NCATS).
# Results filed as inconclusive are left out. Where a call stands in place of a potency, no number is given. A number with no mark means an inactive call. The source made the active and inactive calls. Calls come from the whole dose curve; as a rule, active = well fitted curve in the direction sought with a large enough effect; inconclusive = small, poorly fitted or top-dose-only effect, or another doubt; inactive = no such curve, though single readings can be large; an effect the other way counts as inactive or inconclusive.
# How the values were obtained:
# JEG-3 = assay: Primary qHTS to identify gynecologic anti-cancer compounds using libraries of approved drugs and bioactive compounds (AID 1345084); conditions: Gynecologic cancer cell panel viability, ATPlite luminescence, 48 h; series mostly up to 57.5 µM; note: nearly all actives have a fitted effect of over 55% in size; note: potency is the fitted concentration of half-maximal effect
# Outline: (§1)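 Cell viability after 48 h drug treatment, ATPlite luminescence readout; five doses.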
# OV90 = assay: as above; conditions: Gynecologic cancer cell panel viability, ATPlite luminescence, 48 h; series mostly up to 57.5 µM
# Outline: as §1
# PA-1 = assay: as above; conditions: Gynecologic cancer cell panel viability, ATPlite luminescence, 48 h; series mostly up to 57.5 µM
# Outline: as §1
# SKOV3 = assay: as above; conditions: Gynecologic cancer cell panel viability, ATPlite luminescence, 48 h; series mostly up to 57.5 µM
# Outline: as §1
# Tov-21-G = assay: as above; conditions: Gynecologic cancer cell panel viability, ATPlite luminescence, 48 h; series mostly up to 57.5 µM
# Outline: as §1
# Tov112D = assay: as above; conditions: Gynecologic cancer cell panel viability, ATPlite luminescence, 48 h; series mostly up to 57.5 µM
# Outline: as §1
# [1] = qHTS assay to identify inhibitors of the type 1 interferon - major histocompatibility complex class I in skeletal muscle: Counter screen cell viability and HiBit confirmation (AID 1347412); conditions: iHSKM muscle cells + IFN-b, HiBiT or CellTiter-Glo, 24 h; Viability; at 45.9 µM (top of the series); note: nearly all actives have a fitted effect of over 60% in size
# Outline: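 Duplicate plates, pinned identically: one read for HiBiT-tagged endogenous HLA-B luminescence, the other for ATP-content viability via CellTiter Glo. Cells were genome-engineered human myoblasts given 4 ng/ml IFN-b; compounds 12-pt, 1:3 from 46 uM final; 24 hr exposure.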
SMILES,Potency (JEG-3),Potency (OV90),Potency (PA-1),Potency (SKOV3),Potency (Tov-21-G),Potency (Tov112D),"activity change, negative = inhibition [1]"
CCNC(=O)Nc1ccc2ncc(Nc3ccc(C)cc3)nc2n1,inactive,inactive,inactive,inactive,inactive,inactive,
C1Cc2[nH]nc(-c3nn[nH]n3)c2C1,inactive,inactive,inactive,inactive,inactive,inactive,
C[C@]1(CO)CN(c2cc(C(=O)Nc3ccc4c(c3)-c3c(c(C(N)=O)nn3-c3ccc(F)cc3)CC4)c(Cl)cn2)C[C@@]1(C)CO,inactive,inactive,11.2 µM (active),,,,
C[C@]12CC[C@H](O)CC1=CCC1C2CC[C@]2(C)C(n3cnc4ccccc43)=CCC12 (some centres not stated),inactive,inactive,inactive,inactive,inactive,inactive,
O=C(c1cncc(Br)c1)N1CCC(N2CCCC2)CC1,inactive,inactive,inactive,inactive,inactive,inactive,
COc1ccc2c(c1)CC[C@@H](CN(C)CC(=O)O)[C@H]2c1ccccc1,inactive,inactive,inactive,inactive,inactive,inactive,
COc1ccc(-n2nc(C(N)=O)c3c2C(=O)N(c2ccc(N4CCCCC4=O)cc2)CC3)cc1,inactive,inactive,inactive,inactive,inactive,inactive,
O=C(O)Cn1nnc(-c2cc(N3CCC(Oc4cc(F)ccc4Br)CC3)no2)n1,inactive,inactive,inactive,inactive,inactive,inactive,
N#Cc1c(O)c2c(-c3ccc(-c4ccccc4O)cc3)csc2[nH]c1=O,inactive,inactive,inactive,inactive,inactive,inactive,
Clc1ccc2ncc(-c3cccc(NC4CNC4)n3)n2c1,inactive,inactive,inactive,inactive,inactive,inactive,
CNC(=O)c1ccc(N2C(=S)N(c3cnc(C#N)c(C(F)(F)F)c3)C(=O)C23CCC3)cc1F,inactive,inactive,inactive,inactive,inactive,inactive,
Cc1ccc(CN2CCNCC2)cc1NC(=O)CNc1ccc(F)c(F)c1,inactive,inactive,inactive,inactive,inactive,inactive,
CCCNC(=O)Nc1ccc(Oc2ncnc3cc(OC)c(OC)cc23)cc1Cl,inactive,inactive,inactive,inactive,inactive,inactive,
CCCCCCCCCC(=O)N[C@@H](Cc1c[nH]c2ccccc12)C(=O)N[C@H](CC(N)=O)C(=O)N[C@@H](CC(=O)O)C(=O)N[C@@H]1C(=O)NCC(=O)N[C@@H](CCCN)C(=O)N[C@@H](CC(=O)O)C(=O)N[C@H](C)C(=O)N[C@@H](CC(=O)O)C(=O)NCC(=O)N[C@H](CO)C(=O)N[C@@H]([C@@H](C)CC(=O)O)C(=O)N[C@@H](CC(=O)c2ccccc2N)C(=O)O[C@@H]1C,inactive,inactive,inactive,inactive,inactive,inactive,
Nc1cc(C(F)(F)F)c(-c2cc(N3CCOCC3)nc(N3CCOCC3)n2)cn1,7.94 µM (active),10 µM (active),6.31 µM (active),,,2.82 µM (active),
O=C(CCCCCCNC(=O)c1cnc(N(c2ccccc2)c2ccccc2)nc1)NO,15.8 µM (active),8.91 µM (active),3.16 µM (active),,,28.2 µM (active),
CC(=O)Nc1sc2c(c1-c1nc3ccccc3s1)CNC2,inactive,inactive,31.6 µM (active),,,inactive,
Nc1ccccc1NC(=O)c1ccc(CNC(=O)OCc2cccnc2)cc1,15.8 µM (active),0.631 µM (active),3.16 µM (active),,8.91 µM (active),,
CC(C)Nc1cc(C(F)(F)F)cc2nc(NC(=O)c3cccnc3)nn12,inactive,inactive,,inactive,inactive,,
Cc1cn2cc(C(=O)N(C)CCO)cc(N[C@@H]3CCOc4cccc(C)c43)c2n1,inactive,inactive,,inactive,inactive,inactive,
Nc1nccc(Oc2ccc(NC(=O)c3c[nH]cc(-c4ccc(F)cc4)c3=O)cc2F)c1Cl,inactive,inactive,inactive,,inactive,inactive,1.85%
CC1(O)CC(c2nc(-c3ccc4ccc(-c5ccccc5)nc4c3)c3c(N)nccn23)C1 (configuration not stated),inactive,inactive,inactive,inactive,inactive,inactive,-13.8%
COc1ccc2c(OCc3nnc4ccc(-c5ccccc5)nn34)ccnc2c1,inactive,inactive,inactive,,inactive,inactive,
Cc1cc(CN2CCN(c3c(Br)cnc4nc(-c5ccc(N6CCN(C)CC6)cc5)[nH]c34)CC2)no1,inactive,inactive,,inactive,,,
